# PubChem BioAssay (NCI)
# This is part of a sample that, as a whole, favours compounds with a hit. Of some 83,000 tested, about 20% had one in any assay.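 Plates (96-well) were seeded with cells, treated with compound at one concentration, and incubated for 48 hours before percent growth was determined.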 Values without a mark were called inactive. Activity calls are given as the source filed them. Rule for the calls: active = growth percent below 10; inactive = the rest.
# How the values were obtained:
# Assay in all cases: NCI-60 one-dose screen, 48 h (100 = growth as untreated, 0 = no growth, -100 = all killed)
# Conditions in all cases: 10 µM unless noted
# [1] = tested on: SR leukemia
# [2] = tested on: RPMI-8226 leukemia
# [3] = tested on: OVCAR-8 ovarian
# [4] = tested on: OVCAR-5 ovarian
# [5] = tested on: OVCAR-4 ovarian
# [6] = tested on: SK-OV-3 ovarian
# [7] = tested on: IGROV1 ovarian
# [8] = tested on: OVCAR-3 ovarian
# [9] = tested on: HS 578T breast
# [10] = tested on: NCI/ADR-RES ovarian
# [11] = tested on: T-47D breast
# [12] = tested on: BT-549 breast
# [13] = tested on: MDA-MB-435 melanoma
# [14] = tested on: SW-620 colon
# [15] = tested on: MCF7 breast
# [16] = tested on: HCT-116 colon
# [17] = tested on: HCC-2998 colon
# [18] = tested on: KM12 colon
Compound,growth [1],growth [2],growth [3],growth [4] [%],growth [5],growth [6],growth [7] [%],growth [8],growth [9],growth [10],growth [11],growth [12],growth [13],growth [14],growth [15],growth [16],growth [17],growth [18]
CCC(=O)Oc1c(C)cc(O)c2ccccc12,80.7%,54.6%,81.4%,105,82.3%,104%,88.2,72.6%,91.2%,85.2%,79.5%,82.1%,95.7%,103%,93.3%,70%,106%,88.6%
COc1ccc(Nc2cc(Cl)ccc2C(=O)O)cn1,109%,90.6%,103%,107,103%,97.3%,115,94.5%,95.8%,109%,110%,122%,122%,103%,98.4%,102%,110%,99.2%
CCOC(=O)c1c(C)[nH]c(C)c1C=O,84.4%,89.7%,94.5%,96.4,107%,94%,103,112%,98.9%,107%,82%,95.8%,105%,97.9%,89.1%,101%,92.9%,104%
O=C(O)c1cccc(-n2ncc(Cl)c(Cl)c2=O)c1,102%,93.8%,107%,106,91.1%,106%,130,118%,98.3%,110%,102%,105%,93.2%,113%,74.8%,105%,108%,77.2%
Cc1onc(-c2ccccc2Cl)c1C(=O)Cl,83.8%,99.9%,95.4%,103,98%,99%,117,127%,102%,105%,99.5%,117%,95.3%,103%,89%,105%,102%,119%
Nc1cc(F)ccc1[N+](=O)[O-],114%,106%,118%,97.4,106%,114%,98.4,115%,98.7%,107%,104%,103%,111%,104%,97.6%,97.9%,102%,104%
Cn1c(=O)c2[nH]c(CC(=O)O)nc2n(C)c1=O,99.3%,108%,102%,106,118%,106%,103,108%,107%,102%,102%,107%,112%,108%,101%,104%,101%,105%
CC(C)(CC(=O)O)CC(=O)O,99.3%,104%,121%,99.5,108%,120%,111,105%,111%,99.9%,119%,98.6%,99.7%,103%,103%,103%,99.8%,100%
Cc1ccc[n+](CCC(N)=O)c1,59.8%,102%,103%,93.8,87.4%,94.7%,98.7,111%,87.3%,97.4%,91.7%,110%,101%,96.7%,94.3%,115%,93.1%,91.1%
N=C(N)c1nn(C2OC(CO)C(O)C2O)c2nc[nH]c(=O)c12 (stereo not drawn),-22.7% (active),-19% (active),7.8% (active),30.2,-6.89% (active),-15.7% (active),21.8,-51.9% (active),-19.4% (active),-10.4% (active),-14.6% (active),-14.8% (active),-49.5% (active),-4.15% (active),4.19% (active),-80.3% (active),-22.8% (active),-49.4% (active)
O=C1NC(=O)C(c2ccccc2)O1 (stereo not drawn),93.3%,99.5%,102%,106,98.2%,96.6%,108,117%,117%,97.8%,83.8%,99.6%,104%,111%,105%,98.1%,105%,112%
NCCCN1CCCC1=O,88.2%,107%,97.5%,110,111%,116%,104,112%,109%,101%,115%,110%,124%,108%,104%,107%,100%,104%
OCC1OC(n2ccc3c2ncn2ncnc32)C(O)C1O (stereo not drawn),20.6%,60.7%,6.1% (active),30.2,53.3%,58%,53.4,28.9%,65.2%,23.1%,10.9%,23.3%,62.1%,26.2%,9.97% (active),20.5%,29.1%,27.6%
Clc1ccc(C(SCc2ccccc2)SCc2ccccc2)cc1,81%,83%,95.5%,93.3,89%,94.9%,93.2,90.1%,93.4%,98.9%,79%,103%,97.9%,89.4%,93.8%,76.3%,120%,85.1%
O=C(Nc1ccc([N+](=O)[O-])cc1)C(=O)Nc1ccc([N+](=O)[O-])cc1,101%,105%,86.4%,102,121%,93.5%,105,103%,95%,105%,88.7%,100%,106%,96.5%,90.6%,97.3%,103%,99%
CC(=O)O[C@H]1CC[C@]2(C)C3=C(C(=O)C[C@H]2C1(C)C)[C@]1(C)CC[C@H]([C@H](C)CCC(=O)O)[C@@]1(C)CC3=O,82.6%,101%,109%,100,94.7%,99.3%,103,102%,119%,100%,91.5%,93.9%,98.7%,85.5%,89.6%,99.2%,102%,106%
